Assay results as given in ChEMBL document CHEMBL3988442, “University of Dundee, Small-Polar-MMV Screening Library” (2021).

target: AMP-activated protein kinase, AMPK (Homo sapiens) (UniProt P54646+O43741+P54619+Q9UGJ0+Q9Y478+Q13131+Q9UGI9); assay: AMP-dependent Kinase enzyme assay. An in vitro enzyme assay that detects ADP turnover that is directly proportional to AMPK activity. This uses naive AMPK that is activated during the assay with MK-8722; format: functional; parameters: scale not given: direction of the effect not stated beside the values; conditions: 30 µM

Row | SMILES | Percent Effect
1 | N#Cc1ccc(Cl)cc1NCC1CC1 | 5.1%
2 | CCCn1nc(C)c(CN2CC3(CCOC3)CCC2=O)c1C (stereo not given) | 1.7%
3 | CCOC(=O)c1ccc(S(=O)(=O)NCC(CC)N2CCCC2)cc1 (stereo not given) | -6.04%
4 | CN(CCCc1cnn(C)c1)Cc1cc2n(n1)CCCN(C)C2 | -6.92%
5 | O=C(Cc1c(F)cccc1Cl)NC1CCCCNC1=O (stereo not given) | 7.73%
6 | CN1CCN(CCOc2ccc(NC(=O)c3cnc[nH]3)cc2)CC1 | 0.519%
7 | O=C(CCn1cccn1)NCCOc1cccc(Cl)c1 | -3.1%
8 | O=C(c1coc(COc2ccccc2F)n1)N1CCCO1 | 6.72%
9 | O=C1CN([C@@H]2CC[C@@H](NS(=O)(=O)c3ccc(F)cc3)[C@H]2O)CCN1 | 2.53%
10 | CSCc1noc(-c2ccc(C)c(N3CCNC3=O)c2)n1 | 13.8%
11 | CCc1ccc(N2CCC(NS(=O)(=O)N(CC)CC)CC2)cc1 | 1.78%
12 | Cc1cccc(C(=O)Nc2c(C(N)=O)n[nH]c2C)c1C | -0.641%
13 | CCS(=O)(=O)N1Cc2ccccc2CC1C(=O)OCc1cc(C)no1 (stereo not given) | 5.87%
14 | OCCCNc1cccc(COC2CCCCC2)c1 | -15.3%
15 | Cc1nsc(N2CCN(CC(=O)N(C3CC3)C(C)C3CC3)CC2)n1 (stereo not given) | 7.84%
16 | Cc1ccc(S(=O)(=O)N(CCO)C2CC2)cc1N(C)C | -7.34%
17 | Cc1cc(CN2CCC(C3CCN(CCc4ccccc4)CC3)C2)[nH]n1 (stereo not given) | -4.05%
18 | CCc1cnc(N)nc1NCCC(=O)NC1CCCCC1 | -4.74%
19 | Nc1cc(N2CCC(c3cc(Cc4ccccc4)n[nH]3)CC2)ccn1 | -5.64%
20 | Cn1nccc1-c1cncc(C2CCCN(S(C)(=O)=O)C2)n1 (stereo not given) | 22.7%

Row | SMILES | Percent Effect
21 | CC(C(=O)NCC(C)(C)c1ccc(Br)cc1)n1cncn1 (stereo not given) | 0.177%
22 | COC(=O)c1ccc(N(C(=O)c2cccnc2C)C(C)C)c(C)c1 | -5.67%
23 | COCCN(Cc1ccccc1)C(=O)c1cnn(C)c1C | 2.02%
24 | NC(=O)NC1(C(=O)N2CCc3c(Cl)cccc3C2)CCCCC1 | -3.74%
25 | CC(=O)N1CCC(c2ncc(C(=O)Nc3ccccc3)c(C)n2)CC1 | 25%
26 | CC(CNC(=O)c1cnc[nH]1)Oc1ccc(Cl)cc1 (stereo not given) | 4.75%
27 | O=C1CCCCN1CCc1nc(C2(c3ccc(F)cc3)CCOC2)no1 (stereo not given) | 0.752%
28 | CN(CCc1noc(C2CC2)n1)C(=O)CN1C(=O)COc2ccccc21 | -1.86%
29 | COc1cccc([C@@]2(O)CC[C@@H]3CN(C(=O)c4c[nH]nc4C)C[C@@H]32)c1 | 10.8%
30 | Cc1nc(C)c(C(=O)N2CCCc3c(F)ccc(F)c32)o1 | -2.55%
31 | N#Cc1cccnc1NCCc1cc(F)cc2c1OCOC2 | 22.2%
32 | Cc1cc(N2CCOC(c3ccc(N(C)C)cn3)C2)nc(N)n1 (stereo not given) | 7.96%
33 | NCC1Cc2cccc(-c3ccc(O)c(F)c3)c2O1 (stereo not given) | 89.9%
34 | c1cncc(CNCCc2cccs2)c1 | -7.73%
35 | N#Cc1c(N)nc2c(c1-c1c[nH]nc1C1CCCCC1)COCC2 | 42.5%
36 | Cc1nc(CN2CCOCC2c2[nH]ncc2C)cs1 (stereo not given) | 12.1%
37 | CCN1CCC(NC(=O)N(C)Cc2csc3ccccc23)CC1 | -1.48%
38 | CCCSCC(=O)N1CCCC(CO)(CCC)C1 (stereo not given) | 7%
39 | O=C(CCn1cc(Cl)cn1)N1CCC2(CC1)OCCCC2O (stereo not given) | -8.21%
40 | CNC(=O)c1cn2cc(-c3ccc(F)cc3)n(CC=C(C)C)c(=O)c2n1 | 3.81%
